Screening data as filed in PubChem.
FAS-TE inh: inhibitors of human fatty acid synthase thioesterase domain | P49327 | recombinant FAS-TE, OMFH fluorogenic substrate, fluorescence endpoint | inhibition, % at 15 µM | hit rate 0.67% among 360,000 | AID 602261;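 active = compounds whose normalised, plate-corrected inhibition of enzyme fluorescence in the single-dose primary screen is 50% or more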
Target sequence (P49327 whole entry, looked up, the tested form may be a part): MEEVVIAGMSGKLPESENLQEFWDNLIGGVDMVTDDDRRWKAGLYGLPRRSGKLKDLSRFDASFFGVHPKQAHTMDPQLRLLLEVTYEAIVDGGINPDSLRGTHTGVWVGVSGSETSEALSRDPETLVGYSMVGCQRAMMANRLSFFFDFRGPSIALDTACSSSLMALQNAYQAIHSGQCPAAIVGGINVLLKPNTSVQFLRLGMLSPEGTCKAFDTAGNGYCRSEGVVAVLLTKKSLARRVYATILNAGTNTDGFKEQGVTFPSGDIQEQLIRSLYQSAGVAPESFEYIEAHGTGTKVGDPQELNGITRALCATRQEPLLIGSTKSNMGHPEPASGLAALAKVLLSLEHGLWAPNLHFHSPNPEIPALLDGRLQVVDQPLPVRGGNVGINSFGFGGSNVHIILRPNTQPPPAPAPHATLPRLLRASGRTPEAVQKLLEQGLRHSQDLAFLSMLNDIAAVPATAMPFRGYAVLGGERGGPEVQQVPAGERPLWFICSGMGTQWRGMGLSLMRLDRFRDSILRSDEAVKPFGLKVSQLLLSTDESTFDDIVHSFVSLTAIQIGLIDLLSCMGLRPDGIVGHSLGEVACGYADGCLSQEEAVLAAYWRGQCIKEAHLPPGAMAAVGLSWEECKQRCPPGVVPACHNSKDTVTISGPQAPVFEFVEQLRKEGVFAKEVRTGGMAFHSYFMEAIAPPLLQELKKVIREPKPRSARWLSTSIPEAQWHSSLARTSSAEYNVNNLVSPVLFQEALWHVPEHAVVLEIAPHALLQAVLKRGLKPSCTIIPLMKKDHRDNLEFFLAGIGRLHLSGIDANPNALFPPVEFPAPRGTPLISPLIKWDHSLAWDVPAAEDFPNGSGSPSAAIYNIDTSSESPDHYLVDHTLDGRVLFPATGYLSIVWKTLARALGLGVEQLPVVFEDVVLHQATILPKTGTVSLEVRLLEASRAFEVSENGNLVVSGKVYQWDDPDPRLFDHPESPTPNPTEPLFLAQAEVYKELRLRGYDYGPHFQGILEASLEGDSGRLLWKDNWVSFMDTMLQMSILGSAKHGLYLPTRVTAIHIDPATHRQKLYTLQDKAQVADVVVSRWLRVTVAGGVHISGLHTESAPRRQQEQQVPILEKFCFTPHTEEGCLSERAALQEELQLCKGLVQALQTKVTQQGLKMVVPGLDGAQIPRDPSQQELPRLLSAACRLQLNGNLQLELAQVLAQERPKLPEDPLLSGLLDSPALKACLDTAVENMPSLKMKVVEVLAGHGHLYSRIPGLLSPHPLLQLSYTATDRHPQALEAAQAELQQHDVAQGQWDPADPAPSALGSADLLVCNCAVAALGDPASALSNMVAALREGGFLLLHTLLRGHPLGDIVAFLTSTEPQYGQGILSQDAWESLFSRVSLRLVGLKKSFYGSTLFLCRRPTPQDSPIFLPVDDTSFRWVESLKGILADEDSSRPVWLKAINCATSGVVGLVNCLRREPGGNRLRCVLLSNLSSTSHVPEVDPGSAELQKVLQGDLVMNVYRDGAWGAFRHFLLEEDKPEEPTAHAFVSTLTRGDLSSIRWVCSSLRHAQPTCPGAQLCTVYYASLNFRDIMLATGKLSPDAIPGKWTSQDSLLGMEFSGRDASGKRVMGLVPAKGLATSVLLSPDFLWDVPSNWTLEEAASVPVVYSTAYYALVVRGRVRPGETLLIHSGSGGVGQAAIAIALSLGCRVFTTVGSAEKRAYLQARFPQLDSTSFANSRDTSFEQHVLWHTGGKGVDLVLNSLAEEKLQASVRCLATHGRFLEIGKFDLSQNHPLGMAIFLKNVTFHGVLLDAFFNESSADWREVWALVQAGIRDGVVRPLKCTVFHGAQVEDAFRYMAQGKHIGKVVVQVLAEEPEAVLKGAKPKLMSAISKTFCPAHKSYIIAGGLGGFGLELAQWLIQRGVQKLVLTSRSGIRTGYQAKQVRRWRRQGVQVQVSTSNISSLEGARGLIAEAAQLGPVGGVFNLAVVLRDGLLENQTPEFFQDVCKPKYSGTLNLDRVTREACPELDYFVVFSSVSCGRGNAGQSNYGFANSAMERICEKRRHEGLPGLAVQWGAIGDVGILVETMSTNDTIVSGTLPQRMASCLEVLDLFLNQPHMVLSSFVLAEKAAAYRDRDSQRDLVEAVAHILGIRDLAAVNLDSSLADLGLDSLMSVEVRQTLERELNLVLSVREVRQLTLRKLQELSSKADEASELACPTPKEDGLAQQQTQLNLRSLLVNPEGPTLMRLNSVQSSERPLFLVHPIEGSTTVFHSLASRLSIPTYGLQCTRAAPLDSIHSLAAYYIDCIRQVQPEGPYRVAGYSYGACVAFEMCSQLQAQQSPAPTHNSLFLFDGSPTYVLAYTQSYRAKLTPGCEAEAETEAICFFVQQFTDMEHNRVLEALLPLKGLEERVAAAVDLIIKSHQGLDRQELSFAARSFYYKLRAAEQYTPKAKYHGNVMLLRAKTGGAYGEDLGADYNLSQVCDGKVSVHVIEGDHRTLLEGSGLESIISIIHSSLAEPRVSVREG
MPTP block: inhibitors of mitochondrial permeability transition pore; inhibition, % at 10 µM; isolated mouse mitochondria, Ca2+ swelling absorbance, 30 min; AID 602449; hit rate 1.4% among 360,000;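 active = inhibition of 50% or more, scaled per plate between neutral and stimulator controls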
Myeloid diff MLP: myeloid differentiation induction | calls only at 10 µM | AID 624256 | hit rate 1% among 360,000 | ER-HoxA9 myeloid progenitors, lysozyme-GFP differentiation, flow cytometry;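 active = normalized GFP-positive differentiation at or above the plate's own cutoff, the solvent-only control mean plus 3 SD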;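 also: cells exposed to compound for four days before flow analysis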
NR3A LBD binder: modulators (binders) of human NR3A ligand-binding domain. NR3A LBD differential scanning fluorimetry, Tm shift; 0% = protein alone, 100% = glycine-bound protein. Tm shift relative to glycine control, % at 25 µM. hit rate 2.5% among 340,000;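 active = melting temperature shift of at least 10% of the positive control shift, at one fixed dose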
rCAG binder-1: r(CAG) repeat RNA binding; TO-PRO-1 dye displacement fluorescence; hit rate 1.3% among 370,000; inhibition, % at 3 µM; AID 651821;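 active = inhibition above the plate cutoff, the mean of all test compounds on that plate plus 3 SD, cut at about 35% in these data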;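 also: higher means more dye released from RNA so lower well fluorescence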
rCAG binder conf: r(CAG) RNA repeat binding, confirmation; shares compounds with rCAG binder-1; hit rate 70% among 4,300; TO-PRO-1 dye displacement fluorescence; inhibition, % at 3 µM;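 active = inhibition above a per-plate cutoff, the mean inhibition of sample wells plus 3 SD, cut at about 35% in these data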;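 also: loss of TO-PRO-1 fluorescence as compound displaces dye from 1x1 AA loop RNA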
DNA CAG counter: disrupts DNA CAG TO-PRO-1 complex, flagging rCAG hits | shares compounds with rCAG binder-1 | hit rate 94% among 4,300 | inhibition, % at 3 µM | d(CAG) DNA oligo TO-PRO-1 dye displacement, fluorescence;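 active = inhibition above its plate's cutoff, the mean test-well inhibition plus 3 SD, cut at about 4.8% in these data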;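 also: hits displace the dye from DNA and so lower well fluorescence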
DNA CAG DR: disrupts DNA CAG TO-PRO-1 complex in dose response | IC50, µM | AID 686960 | shares compounds with rCAG binder-1 | hit rate 20% among 250 | DNA CAG/GTC duplex TO-PRO-1 dye displacement fluorescence; in the data active = IC50 below about 10 µM
dCAG TOPRO ctr: DNA CAG dye complex inhibition, late stage dose response. shares compounds with rCAG binder-1. d(CAG) DNA duplex TO-PRO-1 dye displacement, fluorescence. IC50, µM. hit rate 80% among 30. AID 720649
rCAG binder-2: molecules binding r(CAG) RNA repeats, late stage dose response; shares compounds with rCAG binder-1; r(CAG) RNA TO-PRO-1 dye displacement, fluorescence; IC50, µM; hit rate 100% among 30; AID 720651
Numbers stand for hits; i = inactive; nt = no result shown; + = active, no number. Most compounds without a hit are left out; they make up all but 5.7% or so of the library. Unless noted, no rule for the calls is given here.

SMILES	FAS-TE inh	MPTP block	Myeloid diff MLP	NR3A LBD binder	rCAG binder-1	rCAG binder conf	DNA CAG counter	others
COc1ccc2c(c1OC)CN1CCc3cc4c(cc3[C@H]1C2)OCO4	i	i	i	i	nt	nt	nt
Cc1cc(C=C2C(=O)NC(=S)NC2=O)c(C)n1C1CCCC1	i	i	i	i	35	i	9.6
CN1C(=O)C(=Cc2ccc(Sc3ccccc3)o2)C(=O)N(C)C1=S	i	i	i	i	54	58	21
Cc1ccccc1-n1c(O)c(/C=N/NC(=O)c2ccccc2O)c(=O)[nH]c1=S	i	i	i	i	56.2	35.0	9.0
Cc1cc(/C=C2\C(=O)NC(=O)N(c3cccc(F)c3)C2=O)c(C)n1-c1ccc(C(=O)O)c(Cl)c1	i	i	i	i	i	nt	nt
COC(=O)C1=C(c2ccccc2)C[C@@H]2CC[C@H]1N2C(=O)N1CCOCC1	i	i	i	i	i	nt	nt
Cc1ccc(-n2c(=S)[nH]c3ccccc3c2=O)cc1F	i	i	i	nt	36	i	8.9
COc1ccc(N2C(=O)/C(=C/c3ccc(C)o3)C(=O)NC2=S)cc1	i	i	i	i	i	nt	nt
Cc1cc(OCC(=O)N[C@@H](Cc2ccccc2)C(=O)O)c2c3c(c(=O)oc2c1)CCC3	i	i	i	i	i	nt	nt
CCOc1cc(C2C(C#N)=C(N)Oc3c2c(=O)oc2ccccc32)ccc1OC(=O)c1cccs1 (stereo not drawn)	i	i	i	20	47	i	15
COC(=O)C1=C(c2ccc(OC)c(OC)c2)C[C@@H]2CC[C@H]1N2C(=O)NCc1cccc2ccccc12	i	i	i	i	i	nt	nt
C=CCn1c(O)c(C(C)=NC2CCN(Cc3ccccc3)CC2)c(=O)[nH]c1=O	i	i	i	i	i	nt	nt
CC(=O)N1CCN(c2ccc([N+](=O)[O-])cc2C=C2C(=O)NC(=O)NC2=O)CC1	i	i	i	i	36	i	i
CCC1CCCCN1P(=O)(c1ccc(C)o1)C(C)(C)C (stereo not drawn)	i	i	i	i	i	nt	nt
Cc1nc2ccccc2c(=O)n1-c1cccc([N+](=O)[O-])c1	i	i	i	i	i	nt	nt
O=C(N/N=C/c1c(O)n(-c2ccccc2)c(=S)[nH]c1=O)c1ccccc1	i	i	i	i	i	nt	nt
Cn1cccc1/C=C1\C(=O)NC(=O)N(Cc2ccco2)C1=O	i	i	i	i	40	i	i
CCOc1ccc(N2C(=O)/C(=C/c3ccc(C)o3)C(=O)NC2=S)cc1	i	i	i	i	36.2	44.7	17.3
C/C(=N\NC(=O)c1ccccc1O)c1c(O)n(C2CCCCC2)c(=O)[nH]c1=O	i	i	i	12.9	82.8	76.9	34.5	DNA CAG DR=3.09;dCAG TOPRO ctr=2.03;rCAG binder-2=0.817
O=C1NC(=O)N(Cc2ccccc2Cl)C(=O)/C1=C/c1cccs1	i	i	i	i	56	i	i
COc1ccc(OCC(=O)N2CCN(CC3CC4C=CC3C4)CC2)cc1 (stereo not drawn)	i	i	i	i	i	nt	nt
O=C(O)c1cccc2nc3ccccc3nc12	i	i	i	i	i	nt	nt
CN(C)C1C(=O)C(C(N)=O)=C(O)C2(O)C(=O)C3=C(O)c4c(O)cccc4C(C)(O)C3C(O)C12 (stereo not drawn)	i	i	i	i	73	i	9.1
Cc1cc(/C=C2\C(=O)NC(=O)N(Cc3ccccc3Cl)C2=O)c(C)n1-c1ccc(C(=O)O)cc1	i	i	i	i	39	59	18
O=C1NC(=O)N(Cc2ccc(F)cc2)C(=O)/C1=C\c1ccoc1	i	i	i	i	48	38	11
SMILES	FAS-TE inh	MPTP block	Myeloid diff MLP	NR3A LBD binder	rCAG binder-1	rCAG binder conf	DNA CAG counter	others
Cc1cc(OCC(=O)NC(Cc2ccc(Cl)cc2)C(=O)O)c2c3c(c(=O)oc2c1)CCC3 (stereo not drawn)	i	i	i	i	54	54	16
COc1ccc(OC)c(N2C(=O)NC(=O)/C(=C/c3ccc([N+](=O)[O-])s3)C2=O)c1	i	i	i	i	79	73	38
Cc1cccc(N2C(=O)NC(=O)/C(=C\C=C\c3ccco3)C2=O)c1	i	i	i	i	i	nt	nt
O=C(N/N=C/c1c(O)n(CCC2=CCCCC2)c(=S)[nH]c1=O)c1ccccc1	i	i	i	24	70	73	32	DNA CAG DR=i;dCAG TOPRO ctr=2.2;rCAG binder-2=0.99
Cc1ccc(OCCn2cccc2/C=C2/C(=O)NC(=O)N(Cc3ccco3)C2=O)cc1	i	i	i	i	36	i	8.7
CC[N+](C)(CC)CCCOC(=O)C(O)(c1ccccc1)C1CCCCC1 (stereo not drawn)	i	i	i	i	i	nt	nt
Cc1ccc(-n2c(C)cc(/C=C3/C(=O)NC(=O)N(Cc4ccco4)C3=O)c2C)cc1	i	i	i	i	i	nt	nt
Cc1ccc(N2C(=O)NC(=O)/C(=C\C=C\c3ccco3)C2=O)cc1C	i	i	+	i	36	i	6.2
O=C1CC(=O)N(Cc2ccccc2)C(=S)N1	i	i	i	i	72	i	i
CCOC(=O)C1=C(N)Oc2c(c(=O)oc3ccccc23)C12C(=O)N(C)c1ccccc12 (stereo not drawn)	i	i	i	i	i	nt	nt
O=C(O)CCC(=O)NCCC1=c2ccccc2=N/C1=C\c1c(O)n(Cc2ccc(F)cc2)c(=S)[nH]c1=O	i	i	+	i	35.1	36.7	13.0
Cc1ccc(S(=O)(=O)N(C)N=O)cc1	i	i	i	i	i	nt	nt
COc1ccc(C2CC(c3c(O)n(CCc4ccccc4)c(=O)[nH]c3=O)=NN2)cc1OC (stereo not drawn)	i	i	i	i	42	i	8.0
NC(C(=O)O)c1cc(=O)[nH]o1 (stereo not drawn)	i	i	i	i	i	nt	nt
O=C1OCCC1NC1=NCCC1 (stereo not drawn)	i	i	i	i	i	nt	nt
